Experimental data published in PubChem BioAssay (NCI).
About 83,000 compounds went through this panel and 20% of them were active in at least one assay; those are over-represented in the sample as a whole.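 For each line, cells grew in 96-well plates with the test compound present at a single concentration for 48 hours.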 Values without a mark were called inactive. Activity calls are given as the source filed them. How the source made its calls: active means growth percent below 10; inactive means the rest.

Experiments:
Test in all cases: NCI-60 one-dose screen, 48 h (100 = growth as untreated, 0 = no growth, -100 = all killed)
Conditions in all cases: 10 µM unless noted
NCI-H23 lung = test system: NCI-H23 lung
NCI-H226 lung = test system: NCI-H226 lung
NCI-H322M lung = test system: NCI-H322M lung
HOP-62 NSCLC = test system: HOP-62 NSCLC
NCI-H460 lung = test system: NCI-H460 lung
HOP-92 NSCLC = test system: HOP-92 NSCLC
NCI-H522 lung = test system: NCI-H522 lung
A549/ATCC NSCLC = test system: A549/ATCC NSCLC
786-0 renal = test system: 786-0 renal
COLO 205 colon = test system: COLO 205 colon
DU-145 prostate = test system: DU-145 prostate
K-562 leukemia = test system: K-562 leukemia
MALME-3M melanoma = test system: MALME-3M melanoma
MDA-MB-231 breast = test system: MDA-MB-231 breast
RXF 393 renal = test system: RXF 393 renal
SF-268 CNS = test system: SF-268 CNS
SF-295 CNS = test system: SF-295 CNS
SF-539 CNS = test system: SF-539 CNS
UACC-257 melanoma = test system: UACC-257 melanoma
M14 melanoma = test system: M14 melanoma

| SMILES | growth (NCI-H23 lung) | growth (NCI-H226 lung) | growth (NCI-H322M lung) | growth (HOP-62 NSCLC) | growth (NCI-H460 lung) | growth (HOP-92 NSCLC) | growth (NCI-H522 lung) | growth (A549/ATCC NSCLC) | growth (786-0 renal) | growth (COLO 205 colon) | growth (DU-145 prostate) | growth (K-562 leukemia) | growth (MALME-3M melanoma) | growth (MDA-MB-231 breast) | growth (RXF 393 renal) | growth (SF-268 CNS) | growth (SF-295 CNS) | growth (SF-539 CNS) | growth (UACC-257 melanoma) | growth (M14 melanoma) |
| --- | --- | --- | --- | --- | --- | --- | --- | --- | --- | --- | --- | --- | --- | --- | --- | --- | --- | --- | --- | --- |
| CC(=O)O[C@@H]1C[C@]2(C(C)C)O[C@@]1(C)[C@@H]1CCC(C)=C1[C@@H]2OC(=O)/C=C/c1ccccc1 | 95.3% | 66.2% | 93.4% | 90.6% | 94.2% | 72.8% | 73.3% | 82.3% | 87.6% | 94.1% | 101% | 81.7% | 86.4% | 84.1% | 30.8% | 80.8% | 92.1% | 101% | 90.5% | 93.6% |
| CN1CCc2nc3sc(C(N)=O)c(N)c3c(-c3cccs3)c2C1 | 36.2% | 16.3% | 40.7% | 23.3% | 30.4% | -7.38% (active) | 38.9% | 24.1% | 9.22% (active) | 7.02% (active) | 10.2% | 74.2% | 55% | 44.5% | -32% (active) | 16.4% | 21.7% | 10.9% | 57.9% | 15.5% |
| CCOC(=O)c1cc2c(n1Cc1cc(OC)c(OC)c(OC)c1)-c1nc(N)sc1CCC2 | 62.9% | 73.4% | 81.7% | 44.3% | 31.9% | 42% | 7.85% (active) | 28% | 36.8% | 40.3% | 79.1% | 24.6% | 69.5% | 51.6% | 54.9% | 70.5% | 26% | 62.5% | 43.9% | 25.6% |
| CC1CN(S(=O)(=O)c2oc(-c3ccc(Cl)cc3)nc2C#N)CC(C)O1 (stereo not given) | 77.8% | 87.4% | 97.9% | 101% | 103% | 76.3% | -16.2% (active) | 100% | 79% | 2.95% (active) | 97.7% | 4.49% (active) | 46.4% | 90.7% | 40.3% | 111% | 97.9% | 60.7% | 87.3% | 67.9% |
| COc1ccc(Nc2ncc(Br)c(NCCCNC(=O)C3CCCC3)n2)cc1 | 30.3% | 28.5% | 58.5% | 22.4% | 23.6% | 26% | 65.7% | 38.9% | 36.3% | 21.6% | 48.9% | 31.2% | 58.5% | -27.7% (active) | -20.9% (active) | 21.6% | 39.4% | 2.9% (active) | 96.5% | 61.5% |
| COC(=O)/C=C1/SC(=Nc2ccc(C(F)(F)F)cc2)N(CCc2c[nH]c3ccc(O)cc23)C1=O | 18.6% | 1.54% (active) | 6.96% (active) | -26.6% (active) | -60% (active) | -54% (active) | -40.6% (active) | 18.1% | -59.5% (active) | -58.9% (active) | 12.7% | 19.9% | -13.8% (active) | -13.9% (active) | -50.9% (active) | -5.68% (active) | 14.2% | -37.3% (active) | 9.58% (active) | 0.0712% (active) |
| CCC(C(=O)[C@@H](C)[C@@H](O)[C@H](C)[C@@H]1O[C@@H]([C@@H](CC)C(=O)ONC(=O)c2ccccc2)CC[C@@H]1C)[C@H]1O[C@]2(C=CC(=O)[C@]3(CC[C@@](C)([C@H]4CC[C@](O)(CC)[C@H](C)O4)O3)O2)[C@H](C)C[C@@H]1C (stereo not given in full) | -49.7% (active) | 42% | 37.4% | 26.5% | -57.8% (active) | -62.2% (active) | -25.9% (active) | -19.6% (active) | 9.1% (active) | -26% (active) | -13% (active) | -6.87% (active) | -24.7% (active) | -53.2% (active) | -6.41% (active) | 28.4% | 1.07% (active) | -62.8% (active) | 32% | 21.1% |
| CC1=C([Se]CC(OC(=O)CC[Se]c2ccccc2)C(=O)NC(C)(C)C)C(=O)c2ccccc2C1=O (stereo not given) | -45.6% (active) | -49.4% (active) | -51.9% (active) | -36.1% (active) | -49.2% (active) | -74.5% (active) | -38.7% (active) | -1.39% (active) | -90.2% (active) | -90.1% (active) | -94.8% (active) | -11.3% (active) | -57.2% (active) | -41.7% (active) | -87.5% (active) | -88.9% (active) | -36.2% (active) | -99% (active) | -87.3% (active) | -77.8% (active) |
| CC(C)Cn1cnc2c(=O)[nH]c(N)nc21 | 99.3% | 89.8% | 99.9% | 80.8% | 110% | 90.8% | 70.8% | 85.4% | 98.9% | 97.1% | 109% | 99.9% | 98.3% | 114% | 94.4% | 106% | 99.2% | 104% | 84.1% | 105% |
